Where “and” joins values, the source holds several entries; their conditions need not be identical. Equal values may be shown once. Screen size: about 360,000 compounds; about 2,400 (0.67%) were called active.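 How the source made its calls: active means activation above a run cutoff, the mean activation of all tested compounds plus 3 SD (cut at about 14% in these data); inactive means the rest.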 The sample as a whole holds a higher share of actives than the screen did.
target: 5-hydroxytryptamine receptor 2A (Mus musculus) (UniProt P35363); test: activation of mouse 5-HT2A receptor – cell-based, luminescence, primary screen (AID 624169); conditions: CHO-K1 mHTR2A beta-arrestin complementation, at 7.6 µM, stronger effect = higher value, percent of 30 µM serotonin response;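 further: 0% = plate median of compound wells and 100% = 30 µM serotonin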
Sequence (P35363 whole entry, looked up): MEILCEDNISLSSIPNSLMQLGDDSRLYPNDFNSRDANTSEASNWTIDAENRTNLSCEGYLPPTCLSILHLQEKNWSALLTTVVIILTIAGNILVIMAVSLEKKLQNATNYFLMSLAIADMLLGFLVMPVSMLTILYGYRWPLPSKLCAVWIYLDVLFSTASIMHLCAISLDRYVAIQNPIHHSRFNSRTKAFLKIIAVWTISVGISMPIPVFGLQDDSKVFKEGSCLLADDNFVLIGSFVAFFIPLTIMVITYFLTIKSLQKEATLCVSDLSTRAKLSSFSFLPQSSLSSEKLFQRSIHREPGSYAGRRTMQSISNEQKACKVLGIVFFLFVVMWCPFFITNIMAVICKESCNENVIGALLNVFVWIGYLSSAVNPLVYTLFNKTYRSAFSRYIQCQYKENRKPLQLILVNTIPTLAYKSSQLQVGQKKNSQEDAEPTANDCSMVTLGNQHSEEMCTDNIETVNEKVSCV

activation, inactive:
CSc1ccc(NC(=O)N2CC(C)OC(C)C2)cc1 (stereo not drawn) -3.29%
CCCCNS(=O)(=O)c1ccc2nc(SCC(=O)Nc3cc(C)cc(C)c3)[nH]c2c1 12.2%
CC(=O)Nc1ccc(C(=O)N(C2=NC(C)CS2)c2ccc(Cl)cc2)cc1 (stereo not drawn) -3.34%
COCCCN(C(=O)CSCc1ccc(C)cc1)c1c(N)n(Cc2ccccc2)c(=O)[nH]c1=O 7.86%
O=C(NNS(=O)(=O)c1ccccc1C(F)(F)F)c1cc2ncc(C(F)(F)F)cc2s1 2.01%
COCCN(C(=O)c1ccccc1F)c1c(N)n(Cc2ccccc2)c(=O)[nH]c1=O -0.11%
CCCCn1c(N)c(N(CCC(C)C)C(=O)c2ccc([N+](=O)[O-])o2)c(=O)[nH]c1=O 5.32%
O=[N+]([O-])c1ccc2oc(-c3cccc(O)c3)nc2c1 -2.7%
Cc1cc(OCCCC(=O)NCCN2C(=O)S/C(=C\c3cccnc3)C2=O)ccc1Cl 8.37%
O=C(COc1ccc2c(c1)CCC2)N1CCN(c2ccc(F)cc2)CC1 -4.42%
CCc1cc(C(c2ccccc2OC)N2CCOCC2)c(NC(=O)c2ccccc2)s1 (stereo not drawn) -2.8%
CCOC(=O)Cc1cc(=O)[nH]c(=O)[nH]1 -0.86%
CC[C@@H](C)[C@H](NC(=O)CCc1c(C)c2cc3c4c(oc3c(C)c2oc1=O)CCCC4)C(=O)O 6.8%
CC1(C)CC(=O)C=C(c2ccccc2CO)C1=O 3.89%
O=C(O)Cc1csc(-c2cccc(Oc3ccccc3)c2)n1 5.47% and 2.04%
CCN(CC(=O)Nc1ccccc1OC)C(=O)Cn1cnc2ccccc2c1=O 2.03%
CCCC(=O)N1c2ccc(-c3csc(N)n3)cc2CC1C (stereo not drawn) 1.22%
COC(=O)c1ccccc1NC(=O)C1CCN(S(=O)(=O)c2cc(OC)ccc2OC)CC1 -1.33%
CC(=O)NS(=O)(=O)c1ccc(NC(=O)C2C3C=CC(C3)C2C(=O)O)cc1 (stereo not drawn) 2.61%
COC(=O)c1ccc(S(=O)(=O)N2CCC(c3nc4ccccc4o3)CC2)cc1 2.01%
O=C(OCc1nnc(-c2ccccc2)o1)c1ccc2c(c1)C(=O)N(CCc1ccccc1)C2=O 1.62%
Cc1cc(C)cc(NC(=O)COc2coc(CN3CCN(c4ccccc4)CC3)cc2=O)c1 6.93%
C=C1c2c(Cl)ccc(O)c2C(O)=C2C(=O)[C@]3(O)C(O)=C(C(N)=O)C(=O)[C@@H](N(C)C)[C@@H]3[C@@H](O)C12 (stereo partly drawn) -1.23%
CCN(CC(=O)Nc1cccc(S(=O)(=O)N2CCCCC2)c1)Cc1ccccc1 -11.3%
O=C(c1ccc(NS(=O)(=O)c2ccc3[nH]c(=O)[nH]c3c2)cc1)N1CCCCC1 2.95%
CC(C(=O)N(C)CC(=O)Nc1ccccc1C(F)(F)F)N1C(=O)c2ccccc2C1=O (stereo not drawn) -1.36%
COc1ccc(C(C)(C)C)cc1NC(=O)CCN1C(=O)C2CCCCC2C1=O (stereo not drawn) -4.43%
Cc1ccc(CN2CC(N3CCC(Cc4ccccc4)CC3)CS2(=O)=O)cc1 (stereo not drawn) -4.23%
COc1ccc(C)cc1N(C(=O)Cn1nnc(-c2ccc(C)o2)n1)C(C(=O)NC1CCCC1)c1ccncc1 (stereo not drawn) -2.27%
Cc1ccc(/C=C/C(=O)OCC(=O)NCc2ccc(Cl)cc2)o1 -2.51%
COc1ccc(-c2nnc3n2CCCCC3)cc1 -2.42%
CC(C)COP(=O)(c1ccc(N(C)C)cc1)C(Nc1ccccc1)c1cccnc1 (stereo not drawn) -1.14%
CC(=O)c1ccc(NC(=O)C(C)OC(=O)c2ccc(NS(=O)(=O)c3ccc4[nH]c(=O)[nH]c4c3)cc2)cc1 (stereo not drawn) -1.56%
CCS(=O)(=O)Nc1ccc(C2=NN(S(=O)(=O)c3ccc(F)cc3)C(c3ccco3)C2)cc1 (stereo not drawn) -6.66%
C/C(CC(=O)NC(C)(C)C)=N\NC(=O)c1ccco1 5.46%
CC(=O)Nc1ccc(OCC(O)CN2CCN(c3ccccc3Cl)CC2)cc1 (stereo not drawn) 2.24%
O=C(Nc1ccccc1C(=O)O)c1ccc(N2C(=O)C3CC=CCC3C2=O)cc1 (stereo not drawn) -7.43%
O=C(Nc1cccc(Cc2ccccc2)c1)Nc1ccc2nc([C@@H]3O[C@H](CO)[C@@H](O)[C@H](O)[C@H]3O)[nH]c2c1 -13%
COC(=O)c1ccc(S(=O)(=O)NCc2ccccc2)n1C -2.3%
CCC/C=C(\CCC)C(NC(=O)Cc1ccccc1)c1ccc(C(=O)OC)cc1 (stereo not drawn) -7.9%
O=C(c1cccs1)n1nc(NCc2ccccc2)nc1NCc1ccccc1 -1.74%
O=C(NCc1ccccc1)c1ccc(CNc2c(N3CCCC3)c(=O)c2=O)cc1 -2.51%
O=C(c1ccc2ccccc2n1)N1CCN(c2ccccc2Cl)CC1 7.25%
O=C(NCc1ccccc1Cl)C1CCN(S(=O)(=O)N2CCOCC2)CC1 2.15%
Cn1cc(S(=O)(=O)N2CCC(Cc3ccccc3)CC2)c(=O)n(C)c1=O -1.79%
CC(=O)c1c(C)n([O-])c2ccccc2[n+]1=O 4.16%

activation, active:
CCn1c(SCC(=O)N2CCCC2=O)nc2ccccc21 15.3%
COc1ccc2c(Cl)c(-c3nnco3)sc2c1 15.6%
COC(=O)c1ccc(CSc2nnc(NC(C)C)s2)cc1 16%
O=S(=O)(c1ccc(OCC(O)CN2CCN(c3ccccc3Cl)CC2)cc1)N1CCOCC1 (stereo not drawn) 22.4%
O=C(Cc1ccccc1)n1nc(-c2ccccc2)nc1NCc1ccco1 17.4%
CC(C)Oc1ccccc1C(=O)NC(CO)C(=O)O (stereo not drawn) 21.6%
O=C1CCc2cc(S(=O)(=O)N3CCC(C(=O)NCc4ccccc4Cl)CC3)ccc2N1 19.6%
Cc1ccc(C(=O)NCC(=O)OCc2nnc(-c3ccccc3)o2)cc1 14.8%
CO/N=C/CC(=O)c1ccc(OC)cc1 21.9%
O=C(Nc1cccc2cccnc12)c1ccc2sc([C@H]3C[C@H](O)[C@@H](CO)O3)nc2c1 16.7%
Fc1ccc2[nH]c3c(N4CCSCC4)ncnc3c2c1 16.4%
N#Cc1c(NC(=O)CCCl)sc2c1CCCCC2 20%

From PubChem BioAssay AID624169 (The Scripps Research Institute Molecular Screening Center, 2012)
